Experimental data from PubChem BioAssay (NCI).
Compounds without any hit were thinned out: in the full panel of roughly 83,000, 20% have a hit.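 Activity criterion: percent growth below 10, measured after cells in 96-well plates were exposed to a single compound concentration for 48 hours.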 Calls of active or inactive are those of the source.

Key:
Experiment in all cases: NCI-60 one-dose screen, 48 h (100 = growth as untreated, 0 = no growth, -100 = all killed)
Details in all cases: 10 µM unless noted
[1] = tested on: BT-549 breast
[2] = tested on: MDA-MB-435 melanoma
[3] = tested on: SW-620 colon
[4] = tested on: MCF7 breast
[5] = tested on: HCT-116 colon
[6] = tested on: HCC-2998 colon
[7] = tested on: KM12 colon

Measured: growth

Nc1c(C(=O)c2ccccc2)sc2nc(-c3cc4ccccc4o3)cc(-c3ccc(Cl)cc3)c12
inactive: [1] 97.9% | [2] 108% | [3] 118% | [4] 92% | [5] 101% | [6] 108%

O=[N+]([O-])c1ccc(Oc2ccc(-c3ccccc3)cc2)cc1
inactive: [1] 79.6% | [2] 101% | [3] 99% | [4] 84.4% | [5] 73.4% | [6] 92.2%

COc1ccc2nc3c(n2c1)C(=O)C(=O)c1ccccc1-3
active: [1] -72.3% | [2] -91.8% | [3] -61.8% | [4] -53.1% | [5] -2.17% | [6] -13.5%

O=c1[nH]nc(-c2ccccc2)c2sc(NC(=S)Nc3ccc(Cl)cc3)nc12
inactive: [1] 92.6% | [2] 103% | [3] 98.1% | [4] 74.9% | [5] 87.8% | [6] 107%

CCC[S@](=O)c1ccc2nc(NC(=O)OC)[nH]c2c1
inactive: [1] 97.3% | [2] 101% | [3] 93.4% | [4] 92% | [5] 84.4% | [6] 105%

Cc1ccc(-c2nc(C#N)c(S(=O)(=O)N(C)CCO)o2)cc1
inactive: [1] 76.7% | [2] 65% | [3] 35.1% | [4] 39.8% | [5] 53.4% | [6] 107%

Nc1n[nH]c2cccc(C#Cc3cccc(NC(=O)c4cc(N5CCOCC5)cc(C(F)(F)F)c4)c3)c12
inactive: [1] 63.4% | [2] 45.8% | [3] 46.6% | [4] 46.6% | [5] 19.4% | [6] 31.3%

C#CCN1C(=O)c2ccccc2N(CC#C)C12CCN(Cc1cn(CC(=O)Nc3ccccc3C(N)=O)nn1)CC2
inactive: [1] 72.4% | [2] 91.9% | [3] 94% | [4] 83.8% | [5] 74.4% | [6] 100%

Cc1[nH]c2ncnc(Oc3ccc(NC(=O)Nc4ccc(Cl)c(C(F)(F)F)c4)cc3)c2c1C
inactive: [1] 79.4% | [2] 45.4% | [3] 77.9% | [4] 31.6% | [5] 42.4% | [6] 60.5%

CCOC(=O)c1c(C(F)(F)F)n([O-])c2ccc(Cl)cc2[n+]1=O
active: [1] -59.6% | [2] -70.1% | [3] -64.7% | [4] -57.6% | [5] -62.8% | [6] -90.8%

Oc1ccccc1-c1nc2c3ccccc3c3ccccc3c2o1
inactive: [1] 103% | [2] 99.3% | [3] 68.4% | [4] 62.4% | [5] 80.7% | [6] 103%

N#C/C(=C/c1ccc(O)c([N+](=O)[O-])c1)c1nc(-c2ccc([N+](=O)[O-])cc2)cs1
inactive: [1] 36.3% | [2] 40.2% | [3] 54.2% | [4] 25.8% | [5] 33.8% | [6] 30.4%

NC(=O)c1ccc(C2C3=C(CCCC3=O)OC3=C2C(=O)c2ccccc2C3=O)cc1 (configuration not stated)
active: [2] -87.4% | [4] -28.8% | [5] 1.17%
inactive: [1] 81.4% | [3] 12% | [6] 77.7%

CCOC(=O)c1c(-c2ccc(O)cc2)c(C#N)c2c(C#N)c(N)nn2c1N
active: [2] 1.63%
inactive: [1] 60.9% | [3] 42.6% | [4] 31.5% | [5] 67.6% | [6] 80.9%

Nc1c(C(=O)Nc2ccccc2)sc2nc3c(cc12)CN(C(=O)OCc1ccccc1)CC3
inactive: [1] 52.1% | [3] 30.1% | [4] 21.1% | [5] 28.7% | [6] 77.5%
active: [2] -8.75%

CCCCCOC(=O)c1ccccc1O
inactive: [1] 93.4% | [2] 102% | [3] 105% | [4] 87.6% | [5] 98.9% | [6] 109% | [7] 105%

CC(=O)c1ccc(NC(=O)CSc2nnc(-c3cc(-c4ccc(C)cc4)nc4ccccc34)o2)cc1
inactive: [1] 59.1% | [2] 80.9% | [3] 28.4% | [4] 26.6% | [6] 102%
active: [5] -7.47%

NS(=O)(=O)c1ccc(C2C3=C(CCCC3=O)OC3=C2C(=O)c2ccccc2C3=O)cc1 (configuration not stated)
active: [1] -99.8% | [2] -93% | [3] -45.4% | [4] -61.5% | [5] -73.6% | [6] -61.4%

Nc1c(C(=O)Nc2cccc3ccccc23)sc2nc3c(cc12)CCCCC3
inactive: [1] 12.6% | [3] 24.3% | [4] 17.7% | [6] 33.1%
active: [2] -32.2% | [5] 8.52%

CSc1cccc(NC(=O)Nc2nc3c(C)cccc3s2)c1
inactive: [1] 119% | [2] 106% | [3] 113% | [4] 76.4% | [5] 93% | [6] 106%

N#CC(C#N)=C1NC(c2ccccc2)=C(c2ccccc2)C(c2ccccc2Cl)=C1C#N
inactive: [1] 86.2% | [2] 114% | [3] 110% | [4] 97.1% | [5] 94.1% | [6] 99.5%

COc1cc(/C=C/C(=O)/C=C/c2cc3ccc(Cl)cc3[nH]c2=O)ccc1O
inactive: [1] 97.5% | [2] 36% | [3] 29.7% | [4] 57.8% | [6] 86.3%
active: [5] 2.1%

Cc1c(Cl)cccc1NC(=O)c1sc2nc3c(cc2c1N)CCCCC3
active: [2] -0.269%
inactive: [1] 48.7% | [3] 25.3% | [4] 20.8% | [5] 32.3% | [6] 55.7%

COc1ccc2[nH]c(=O)c(/C=C/C(=O)c3ccccc3OC)cc2c1
active: [2] -10% | [3] 8.4%
inactive: [1] 18.9% | [4] 10% | [5] 16% | [6] 23.1%

CCC1S/C(=N\N=C(/C)c2ccc[nH]2)N(c2ccccc2)C1=O (configuration not stated)
inactive: [1] 126% | [2] 104% | [3] 92.8% | [4] 117% | [5] 91.6% | [6] 104%

C=C1C(=O)O[C@H]2[C@H]1CC/C(COC(=O)c1cccnc1)=C\CC[C@@]1(C)O[C@@H]21
inactive: [1] 68.4% | [2] 49.7% | [3] 17.7% | [4] 21.4% | [5] 15.9% | [6] 108%

COc1cc(NCC(=O)Nc2cc(Nc3ccc(C)cc3)ncn2)c(Cl)c(OC)c1Cl
inactive: [1] 101% | [2] 102% | [3] 103% | [4] 78.6% | [5] 88.4% | [6] 92.6%

COc1ccc2nc(-c3ccc(Cl)cc3)cc(-c3nnc(SC/C(=N/O)c4ccccc4)o3)c2c1
active: [5] 3.9%
inactive: [1] 46.8% | [2] 47% | [3] 26.5% | [4] 19.9% | [6] 84%

Cc1cc(O)cc(O)c1N=NC1=NCCS1
inactive: [1] 93.9% | [2] 105% | [3] 111% | [4] 86.5% | [5] 93.3% | [6] 95.7%

COCCOCCOCc1n(Cc2ccc3ccccc3n2)c2ccccc2[n+]1Cc1ccc2ccccc2n1
active: [1] 9.81% | [4] 9.35%
inactive: [2] 11% | [3] 36.2% | [5] 18.9% | [6] 23.2%

O=C1CCc2ccccc2N1
inactive: [1] 107% | [2] 97.6% | [3] 102% | [4] 96.6% | [5] 101% | [6] 84.8%

C=C1C(=O)O[C@H]2[C@H]1CC/C(COC(=O)c1cn(C)c3ccccc13)=C\CC[C@@]1(C)O[C@@H]21
active: [1] -24.4% | [2] -51.2% | [3] -65.7% | [4] -46.1% | [5] -77.6%
inactive: [6] 34.9%

COc1cccc(C(=O)OCCn2nc3c4c(cccc42)C(=O)c2ccccc2-3)c1O
inactive: [1] 52.8% | [3] 20.9% | [4] 18.4% | [5] 29.6% | [6] 80.3%
active: [2] 6.92%

Nc1ccc2c(c1)C(=O)C(=O)c1c-2nc2ccccn12
inactive: [6] 19.4%
active: [1] -34.6% | [2] -87.3% | [3] 4.01% | [4] -54.7% | [5] 1.3%

NS(=O)(=O)c1ccc(-n2ncc(NC(=O)Nc3ccc(S(=O)(=O)Nc4nccs4)cc3)c2-c2ccccc2)cc1
inactive: [1] 103% | [2] 98.1% | [3] 98.5% | [4] 92% | [5] 93% | [6] 107%

COc1ccccc1-c1ccc2nc(NC(=O)Nc3cc(C(F)(F)F)cc(C(F)(F)F)c3)sc2c1
active: [4] 4.1% | [5] 4.85%
inactive: [1] 13.2% | [2] 10.9% | [3] 11.9% | [6] 11.8%

C#C[C@@]1(O)[C@@H](CO)O[C@@H](n2cc(I)c3c(N)ncnc32)[C@@H]1O
active: [1] -13.2% | [3] 0.663% | [4] 1.73% | [5] 0.762% | [6] -35.3%
inactive: [2] 14.6%

Cc1c(Cl)cccc1NC(=O)c1sc2nc3c(cc2c1N)CN(Cc1ccccc1)CC3
inactive: [1] 61.9% | [3] 16.8% | [4] 16.1% | [5] 39.3% | [6] 82.9% | [7] 30.8%
active: [2] -4.11%

COc1cc(NC(=O)Nc2cnc(Nc3ccc(N4CCOCC4)cc3)nc2Oc2ccc(F)cc2)cc(OC)c1
inactive: [1] 98.2% | [2] 88.3% | [3] 82.7% | [4] 91% | [6] 101% | [7] 92.4%
active: [5] 6.9%
